BAZ2B inh = BAZ2B (human) inhibition; AID 504333; AlphaScreen BAZ2B-H3K14Ac peptide displacement; 4.4% of 360,000 active; Potency, µM (top dose mostly 114 µM), inactives show at the highest dose activity change, negative = inhibition, usual class: inhibitors; note: % is set by controls: 0 for no effect and ±100 for the full control effect; nearly all actives have a fitted effect of over 60% in size
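Multi-concentration screen (max 110 uM) measuring displacement of acetylated histone H3 peptide from BAZ2B by AlphaScreen, using 50 nM protein, 50 nM peptide and 10 ug/mL streptavidin donor plus Ni-chelate acceptor beads.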
JMJD2A Tudor = JMJD2A Tudor domain (human) inhibition; AlphaScreen JMJD2A-Tudor / H3K4me3 peptide binding; Potency, µM (titrated, usually from 114 µM), without a hit: top-dose activity change, negative = inhibition, most hits filed as inhibitors; 4.4% of 390,000 active; AID 504339; note: % is set by controls: 0 for no effect and ±100 for the full control effect; nearly all actives have a fitted effect of over 50% in size
G9a block = G9a (human) methyltransferase inhibition. G9a H3K9 monomethylation, AlphaScreen, 2 h. Potency, µM (doses to about 102 µM), for inactives: at the highest dose activity, negative = inhibition, actives largely listed as inhibitors. 8.8% of 350,000 active. AID 504332; note: % is set by controls: 0 for no effect and ±100 for the full control effect; nearly all actives have a fitted effect of over 75% in size
Target sequence (Q96KQ7 913-1193 limits assumed): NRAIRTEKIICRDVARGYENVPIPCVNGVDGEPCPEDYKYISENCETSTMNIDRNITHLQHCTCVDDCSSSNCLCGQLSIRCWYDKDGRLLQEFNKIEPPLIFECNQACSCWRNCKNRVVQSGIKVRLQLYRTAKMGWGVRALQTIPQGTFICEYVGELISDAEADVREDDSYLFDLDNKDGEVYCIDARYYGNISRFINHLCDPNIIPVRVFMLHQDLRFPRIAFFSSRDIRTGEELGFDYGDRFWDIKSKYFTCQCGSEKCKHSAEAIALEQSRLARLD
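Compounds were preincubated with 20 nM G9a for 15 min, after which biotinylated H3K9 peptide (500 nM) and SAM (20 uM) started a 2 h room-temperature reaction. Monomethylated product was quantified by antibody-based AlphaScreen chemiluminescence.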
HP1b chromo inh = blocks HP1-beta chromodomain binding to methylated histone tails | P83916 | AlphaScreen HP1-beta / biotin-H3K9me3 peptide binding | 0.56% of 390,000 active | Potency, µM (highest dose often 114 µM), inactives show top-dose activity change, negative = inhibition, usual class: inhibitors | AID 540317; note: nearly all actives have a fitted effect of over 70% in size
Target sequence (P83916 whole entry, looked up): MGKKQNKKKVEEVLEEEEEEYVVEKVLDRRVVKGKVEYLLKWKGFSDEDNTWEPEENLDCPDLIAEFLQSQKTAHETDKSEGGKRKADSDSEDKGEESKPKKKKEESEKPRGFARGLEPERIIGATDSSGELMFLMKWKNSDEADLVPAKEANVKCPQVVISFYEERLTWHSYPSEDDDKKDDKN
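Compound inhibition of the preformed complex between 50 nM HP1-beta and 50 nM biotinylated H3K9me3 peptide was read by AlphaScreen. Buffer was PBS pH 7.4 with 0.01% Tween-20. Incubations ran 30 min at room temperature, with 10 ug/mL donor/acceptor beads.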
GLS inhibitor = glutaminase GLS (human) inhibition; GLS enzymatic activity, qHTS titration; O94925; Potency, µM (top dose mostly 45.5 µM), inactives show at the highest dose activity change, negative = inhibition, hits mostly inhibitors; AID 624170; 0.21% of 410,000 active; note: % is set by controls: 0 for no effect and ±100 for the full control effect
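Coupled fluorescence readout: glutamate oxidase/HRP/Amplex Red detect glutamate formed by hKGA from L-glutamine (1 mM solution added). Buffer 45 mM KH2PO4 pH 8.2, 0.02% Tween-20; reads at t0 and 30 min RT.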
Starred values were filed as active, the others as inactive; ? = inconclusive; nt = no result shown; ! = not active in a repeat; [ ] = dose if it differs, or a comment. Sampled rows, rich in hits. Any-hit rate of the full collection: about 10%. Calls come from the whole dose curve; as a rule, active = well fitted curve in the direction sought with a large enough effect; inconclusive = small, poorly fitted or top-dose-only effect, or another doubt; inactive = no such curve, though single readings can be large; an effect the other way counts as inactive or inconclusive. Potency is the fitted concentration of half-maximal effect.

SMILES | BAZ2B inh | JMJD2A Tudor | G9a block | HP1b chromo inh | GLS inhibitor
O=C(NCc1ccco1)C1CCN(C(=O)c2ccc(Cl)cc2Cl)CC1 | -5.0% | -16.4% | -5.6%[59 µM] | 7.7% | -0.7%
Cc1cccc(-c2nnc(SCC(=O)C(C)(C)C)n2C)c1 | -12.3% | -1.4% | -1.6% | 18.8% | 36.6%
O=C1CCCCCN1Cc1nnc(SCc2nc3ccccc3s2)n1-c1ccccn1 | -21.8% | -22.2% | 50.1µM* | 38.3% | -4.6%
CCCCN(CC)CCCNC(=S)Nc1ccc2nc(N3CCN(CC)CC3)cc(C)c2c1 | -20.0% | -26.4% | 50.1µM* | -10.7% | ?
COc1cc2c(cc1OC)n(CC(=O)NC1CCCCCC1)n1c(C)cc(=O)nc21 | -14.3% | 50.1µM* | 23.2% | -13.7% | 9.9%
COc1ccc(S(=O)(=O)Nc2cc(C(C)C)c(O)cc2C)cc1 | -0.7% | -15.1% | -27.2%[12.7 µM] | 9.9% | 73.3%
CCOC(=O)c1ccc(N=Cc2cnc(N)nc2N)cc1 | nt | -6.2% | nt | 32.8% | 2.1%
CS(=O)(=O)c1ccc(Cl)c(NC(=O)C2CC(=O)N(Cc3ccccc3)C2)c1 (centres undefined) | ? | 89.1µM* | 15.3%[59 µM] | -23.9% | -28.2%
CCOc1ccc(NC(=O)Cn2nnc(C(=O)NCc3ccc4c(c3)OCO4)c2N)cc1 | -8.9% | -20.9% | 1.7% | 41.9% | -2.2%
CC(=O)C1=C(O)C(=O)N(c2ccc(O)cc2)C1c1cccc([N+](=O)[O-])c1 (centres undefined) | 4.1% | -6.8% | 50.1µM* | 21.9% | 23.9%
O=C(CSc1nnc(-c2ccncc2)o1)Nc1nncs1 | -22.3% | 31.6µM* | 14.7% | 17.8% | 1.5%
c1ccc(C2=Nn3c(nnc3-c3ccccn3)SC2)cc1 | 28.2µM* | -30.5%[57.1 µM] | ? | 67.6% | -4.0%
CCOC(=O)c1ccc(S(=O)(=O)Nc2cc(C(=O)O)ccc2Cl)cc1 | -15.2% | -20.3% | 7.94µM* | 10.0% | 3.1%
O/N=C1\CCC\C1=C/c1ccco1 | ? | -25.0% | 56.2µM* | 2.5% | -6.1%
Cn1c(SCC(=O)c2ccc3c(c2)OCCO3)nnc1C1CC1 | -0.8% | -10.7%[57.1 µM] | 22.4µM* | 43.1% | -2.4%
CC1=CC(c2ccccc2)n2nc(NC(=O)CCC(=O)O)nc2N1 (centres undefined) | ? | ? | ? | -13.5% | -13.8%
Cc1ccc(-c2nc(SC(C)C(=O)c3c(N)n(C)c(=O)n(C)c3=O)n[nH]2)cc1 (centres undefined) | 12.3% | -9.6% | 44.7µM* | 23.4% | 1.3%
O=C(NCc1n[nH]c(=S)n1-c1ccccc1)c1cccs1 | -19.4% | 15.8µM* | 22.4µM* | 7.4% | 3.5%
O=C(O)CCn1cc(/C=C2\NC(=S)N(c3ccccc3)C2=O)c(-c2ccc(Br)cc2)n1 | nt | ? | 20µM* | 0.8% | 2.0%
COc1cc(C2Nc3ccc4ncccc4c3C3=C2C(=O)CCC3)ccc1O (centres undefined) | -13.2% | ? | 50.1µM* | -1.4% | 24.7%
COc1cccc(/C=C/C(=O)c2c(O)cc(C)oc2=O)c1O | ? | -22.9% | ? | 12.3% | -5.3%
COc1ccc(C(=O)NC(=O)COC(=O)c2ccc3ncsc3c2)cc1 | 56.2µM* | nt | -22.0%[59 µM] | nt | nt
Cc1ccc(S(=O)(=O)/N=C2/NC(=O)/C(=C/c3ccccn3)S2)cc1 | -9.8% | -6.4% | 56.2µM* | 18.0% | 7.1%
O=c1cnc2cnc(N3CCNCC3)nc2n1C1CC1 | nt | nt | 4.6%[0.501 µM] | nt | nt
O=C(N/C=N/O)C1=NOC(CNc2ncc(C(F)(F)F)cc2Cl)C1 (centres undefined) | -10.3% | -3.6% | 44.7µM* | 11.0% | 9.8%
SMILES | BAZ2B inh | JMJD2A Tudor | G9a block | HP1b chromo inh | GLS inhibitor
Cc1nonc1N1CCN(Cc2cn[nH]c2-c2ccc3c(c2)OCO3)CC1 | -3.1% | -22.2% | 8.6% | 25.9% | 0.0%
CN(C(=O)COC(=O)c1ccc2c(=O)n3c(nc2c1)CCC3)c1ccccc1 | 0.1% | -3.6% | -26.6%[59 µM] | 16.6% | -8.1%
CCOc1ccc(CN(C)C(=O)CN2C(=O)NC(c3ccccc3)(c3ccccc3)C2=O)cc1 | -8.7% | -33.2% | 6.3%[2.33 µM] | 18.3% | -12.5%
COc1ccccc1Nc1ccc(C(=O)NCc2cccs2)cn1 | -3.5% | -17.1% | -6.0% | 37.3% | -1.2%
O=C(CN1C(=O)c2cccnc2Oc2ccc(Cl)cc21)NCCCN1CCCCC1 | -2.2% | -8.9% | -1.5%[59 µM] | 23.5% | 0.3%
CN(Cc1ccon1)C(=O)CC1C(=O)NCCN1Cc1ccccc1C(F)(F)F (centres undefined) | 3.0% | -18.1% | 0.4%[12.7 µM] | 36.7% | 1.7%
O=C(Nc1ccc(Br)cc1)c1ccco1 | 6.9% | 0.6% | 14.0%[12.7 µM] | 7.9% | 8.8%
COc1cc(C(C)=O)ccc1OCC(O)CN1CCN(c2ccccn2)CC1 (centres undefined) | -6.0% | -22.7% | 19.6%[59 µM] | 24.9% | 0.4%
CCCC(O)c1nc2ccccc2n1CCCOc1ccc(Cl)cc1 (centres undefined) | 2.0% | -7.6% | -44.2%[59 µM] | 41.5% | -5.5%
Cc1cc2c(NC(=O)Nc3ccc(F)cc3)cccc2nn1 | -18.1% | -1.4% | 50.1µM* | 41.6% | -2.2%
Cc1c(Cl)c(-c2n[nH]c(=S)n2CC(C)C)nn1C | 29.2% | 5.01µM* | 35.5µM* | ? | -11.6%
CC(C)C(=O)NC(CC(=O)O)c1ccccc1 (centres undefined) | 1.9% | 4.1% | -3.0% | 25.1% | 13.8%
CCOC(=O)c1c(C)n(CCOc2ccccc2)c2ccc(O)cc12 | 3.3% | -11.2% | 3.98µM* | 9.8% | -24.8%
Cc1nc2nc(C)c(CCC(=O)NCCCN3CCN(c4cccc(Cl)c4)CC3)c(C)n2n1 | ? | ? | 50.1µM*! | 13.8% | 9.0%
O=C(O)Cn1ccc2ccccc21 | -14.9% | -16.4% | 23.0%[12.7 µM] | 32.5% | -10.0%
COCc1cc(CNC(=O)C2CCC(=O)N(Cc3ccccc3OC)C2)[nH]n1 (centres undefined) | -1.5% | -10.3% | nt | 39.2% | 3.8%
CCOc1cc(OCC)cc(C(=O)NCc2ccco2)c1 | ? | 89.1µM* | 18.1% | -17.0% | 3.1%
CCOC(=O)C1CCCN(c2cc(NCCCO)c([N+](=O)[O-])c3nonc23)C1 (centres undefined) | 5.4% | nt | -11.9%[59 µM] | nt | nt
CN1CCc2c1nc1ccccc1c2N (tested in a mixture with another compound) | 20.2% | -9.5% | 79.4µM* | 35.5% | -9.0%
C/C(=C\c1ccc(C(=O)O)cc1)c1ccc2c(c1)C(C)(C)CCC2(C)C | 6.5% | -23.4% | 15.8µM*! | 3.5% | -8.4%
O=C(CCc1nnc(Cc2ccc3c(c2)OCO3)o1)NCc1nc2ccccc2s1 | 1.5% | -22.7% | 44.7µM* | 52.9% | -6.6%
COc1ccc(-n2c(=O)c(CCc3ccccc3)nc3cnc(OC)nc32)cc1 | nt | nt | -2.7%[0.501 µM] | nt | nt
